# Screens as filed in PubChem.
# Mtb bLac sens – beta-lactam sensitization of Mtb H37Rv, H37Rv | M. tuberculosis H37Rv growth with meropenem, percent inhibition | inhibition, % at 25 µM | 330,000 compounds, 0.27% hits | AID 434955, 2010; call rule not given here;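 also: growth measured after seven days incubation then overnight dye step; 0% = bacteria only wells and 100% = bacteria with antibiotic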
# Mtb FBA inh – Mtb FBA enzyme inhibitors, primary screen, biochemical, fluorescence, strain H37Rv. AID 588726, 2011. inhibition, % at 1 µM. 360,000 compounds, 2.3% hits. Fructose-bisphosphate aldolase (Mycobacterium tuberculosis (strain ATCC 25618 / H37Rv)), …. purified M. tuberculosis FBA, fluorescence read-out; in the data active = inhibition above about 27%;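 also: 0% = vehicle and 100% = reference inhibitor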
# CCHF vOTU inh – CCHFV vOTU protease inhibitors, primary screen, biochemical, Pep-AMC substrate, fluorescence | Crimean-Congo hemorrhagic fever virus L polyprotein viral ovarian tumor (vOTU) protease … | inhibition, % at 11.5 µM | 370,000 compounds, 0.55% hits; also: 0% = vehicle wells with enzyme and 100% = no enzyme wells
# GDH-TPI counter-1 – GDH-TPI coupling enzyme inhibitors, primary screen, artefact control for M. tuberculosis FBA inhibitor project, biochemical, absorbance, full deck; 360,000 compounds, 1.2% hits; AID 588335, 2011; GDH-TPI coupled enzyme counterscreen, NADH absorbance; inhibition, % at 4.8 µM;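 also: 0% = DMSO wells and 100% = wells lacking the enzyme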
# RecA intein inh – Mtb RecA intein splicing inhibitors, primary screen, biochemical, fluorescence, HTS; 290,000 compounds, 0.75% hits; cell-free RecA intein splicing; Protein RecA (Mycobacterium tuberculosis (strain ATCC 25618 / H37Rv)), P9WHJ3; inhibition, % (concentration not given with the values); in the data active = inhibition above about 30%;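 also: 0% = vehicle wells and 100% = reference inhibitor control wells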
# Mtb FBA confirm – M. tuberculosis aldolase blockers, biochemical, fluorescence, strain H37Rv, confirmation; shares compounds with Mtb FBA inh; purified M. tuberculosis FBA, fluorescence read-out; inhibition, % at 1 µM; 5,600 compounds, 78% hits; in the data active = inhibition above about 27%;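 also: 0% = vehicle wells and 100% = reference inhibitor wells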
# GDH-TPI counter-2 – GDH-TPI coupling enzyme inhibitors, artefact control for M. tuberculosis FBA inhibitor project, biochemical, fluorescence, high throughput | 5,600 compounds, 81% hits | shares compounds with Mtb FBA inh | GDH-TPI coupled enzyme counterscreen | inhibition, % at 1 µM; in the data active = inhibition above about 10%
# An asterisk follows results filed as active; ? = inconclusive; . = not tested or not shown; + = active, no number. In the library only some 4.2% were active in any assay of this set; here they are far more common. Rule as the data show it, unless noted: active = inhibition above about 30%; inactive = the rest.
SMILES,Mtb bLac sens,Mtb FBA inh,CCHF vOTU inh,GDH-TPI counter-1,RecA intein inh,Mtb FBA confirm,GDH-TPI counter-2
COc1ccc(-c2cc(C(F)(F)F)n3ncc(C(=O)NCc4ccco4)c3n2)cc1,27.6,30.5*,-2.5,23.7,-8.4,165.0*,145.3*
N#Cc1ccc(-c2ccc(OCC(=O)NCC(=O)Nc3ccc(F)c(F)c3F)cc2)cc1,2.8,30.0*,-9.6,11.3,2.9,+,+
COc1cccc(NC(=O)CSc2nnc(Cc3ccc(C)cc3)c(=O)n2N)c1,-6.4,-1.8,-2.2,-7.4,6.9,.,.
COc1ccc(-c2cc(C(F)(F)F)nc(SCCC(=O)Nc3cc(C)on3)n2)cc1,1.8,4.3,13.5,-3.1,0.0,.,.
C/C=C/C(=O)N1CCc2cc(S(=O)(=O)N(C)Cc3ccco3)ccc21,.,.,9.5,.,.,.,.
O=C(CCS(=O)CCC(=O)NCc1ccccc1)NCc1ccccc1,-3.5,-8.3,-3.5,5.0,-0.1,.,.
COCCCNC(=O)C[C@H]1C[C@@]2(C(=O)OC)C(=C[C@H](C(C)(C)C)O[C@@H]2C)N(CCC2=CCCCC2)C1=O,.,.,1.7,.,.,.,.
CN(C)CC(=O)N[C@@H]1C[C@@H]2O[C@@H](CO)CC[C@@H]2O[C@@H]1CCc1ccc(C#Cc2ccccc2)cc1,.,.,7.6,.,.,.,.
Cn1c2ccccc2c2nnc(SCC(N)=O)nc21,4.3,-0.7,-1.2,14.5,-0.2,.,.
O=C1CCCCC1Oc1ccc2ccc(=O)oc2c1 (stereo unspecified),2.3,58.2*,-17.8,9.5,0.6,+,174.4*
O=C(O)c1ccccc1NC(=O)N1CCOCC1,2.0,32.5*,-11.8,2.5,-1.9,111.9*,89.6*
Brc1c(CSc2nc3ccccc3s2)nc2ncccn12,2.2,28.4*,-13.7,-2.9,0.3,107.9*,81.7*
Cc1c2cnccc2c(C)c2c1oc1ccccc12,.,42.9*,-6.2,2.6,.,114.9*,94.0*
CCN(CC)c1ccc(NC(=O)c2ccc3c(c2)OCO3)cc1,-2.1,-0.4,5.4,15.4,-2.1,.,.
CCOC(=O)N1CCC(N2C(=O)c3ccccc3C2Nc2ccc3c(c2)OCCO3)CC1 (stereo unspecified),?,0.4,3.0,-3.0,2.1,.,.
O=C(N/N=C1/C(=O)c2cccc3cccc1c23)c1ccc(Cl)cc1,99.3,80.2*,3.7,8.3,23.9,79.1*,62.5*
O=C(N/N=C\c1cccc(OC(=O)c2ccco2)c1)c1ccc2c(c1)OCO2,8.2,0.0,13.2,17.4,10.3,.,.
Nc1ccc(N2CCN(c3ccc(F)cc3)CC2)cc1,58.8,-3.7,11.8,-8.0,-4.6,.,.
Cc1ccc2[nH]c3c(NCCCN4CCCC4=O)ncnc3c2c1,0.4,38.9*,-16.2,5.7,-1.4,25.7,27.0*
N#C/C(=C\c1cc([N+](=O)[O-])ccc1Cl)C(N)=O,-6.5,1.2,13.6,1.9,4.1,.,.
Nc1cccc2c(O)cc(S(=O)(=O)O)cc12,.,13.1,.,19.4,.,.,.
Cc1cc(-c2ccccc2)nc(N2CCC(C(=O)NCc3ccccc3Cl)CC2)n1,.,.,.,.,2.7,.,.
